Results: PubChem BioAssay (NCI)
The panel holds about 83,000 compounds, 20% with a hit somewhere; the sample as a whole holds those more often.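 Single-concentration screen, 48 h exposure, 96-well plates. Endpoint: percent growth. Below 10 = active.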 The source made the active and inactive calls.

Assays:
Experiment in all cases: NCI-60 one-dose screen, 48 h (100 = growth as untreated, 0 = no growth, -100 = all killed)
Conditions in all cases: 10 µM unless noted
NCI-H23 lung = tested on: NCI-H23 lung
NCI-H226 lung = tested on: NCI-H226 lung
NCI-H322M lung = tested on: NCI-H322M lung
HOP-62 NSCLC = tested on: HOP-62 NSCLC
NCI-H460 lung = tested on: NCI-H460 lung
HOP-92 NSCLC = tested on: HOP-92 NSCLC
NCI-H522 lung = tested on: NCI-H522 lung
A549/ATCC NSCLC = tested on: A549/ATCC NSCLC
786-0 renal = tested on: 786-0 renal
COLO 205 colon = tested on: COLO 205 colon

Measured: growth

COc1cc(CC(=O)n2ncc3ccc(N)cc32)cc(OC)c1OC
inactive: NCI-H23 lung 91.4% | NCI-H226 lung 94.9% | NCI-H322M lung 88.5% | HOP-62 NSCLC 94.8% | NCI-H460 lung 102% | HOP-92 NSCLC 99% | NCI-H522 lung 85.6% | A549/ATCC NSCLC 98.9% | 786-0 renal 97.5% | COLO 205 colon 109%

CN(C)c1ccc(C2C(C#N)=C(/N=C/c3ccccc3)Oc3c2ccc2ccccc32)cc1 (stereo not given)
inactive: NCI-H23 lung 80.9% | NCI-H226 lung 55.5% | NCI-H322M lung 98.5% | HOP-62 NSCLC 51.2% | NCI-H460 lung 51.3% | HOP-92 NSCLC 59.8% | NCI-H522 lung 36.4% | A549/ATCC NSCLC 71.4% | 786-0 renal 89% | COLO 205 colon 116%

O=C(O)c1ccc(-c2nn(-c3ccc(C(F)(F)F)cc3)cc2CNc2ccc(Oc3ccccc3)cc2)cc1
inactive: NCI-H23 lung 91.7% | NCI-H226 lung 86.8% | NCI-H322M lung 70.8% | HOP-62 NSCLC 103% | NCI-H460 lung 87.4% | HOP-92 NSCLC 93.3% | NCI-H522 lung 80.2% | A549/ATCC NSCLC 47.9% | 786-0 renal 93.4% | COLO 205 colon 111%

NS(=O)(=O)c1ccc(CCn2c(SCC(=O)c3ccc(Cl)cc3)nc3ccccc3c2=O)cc1
inactive: NCI-H23 lung 95.2% | NCI-H226 lung 104% | NCI-H322M lung 96.3% | HOP-62 NSCLC 96.1% | NCI-H460 lung 105% | HOP-92 NSCLC 109% | NCI-H522 lung 96.7% | A549/ATCC NSCLC 103% | 786-0 renal 92.4% | COLO 205 colon 113%

CCNC(=O)Oc1ccc(/C(=C(\C)c2ccccc2)c2ccc(OCCCN(C)C)cc2)cc1
inactive: NCI-H23 lung 75.8% | NCI-H226 lung 99.2% | NCI-H322M lung 80.7% | HOP-62 NSCLC 87.4% | NCI-H460 lung 87.1% | HOP-92 NSCLC 69.4% | NCI-H522 lung 86.4% | A549/ATCC NSCLC 78.9% | 786-0 renal 64.2% | COLO 205 colon 54.5%

O=C(Nc1ccccc1)Nc1ccc2cc3ccc(NC(=O)Nc4ccccc4)cc3nc2c1
inactive: NCI-H23 lung 23.7% | NCI-H226 lung 91% | NCI-H322M lung 61.6% | HOP-62 NSCLC 46.1% | NCI-H460 lung 92.6% | HOP-92 NSCLC 87.6% | A549/ATCC NSCLC 101% | 786-0 renal 25.7%
active: NCI-H522 lung -4.64% | COLO 205 colon 3.12%

O=S(=O)(NCCCNc1nccc(-c2c(-c3cccc(O)c3)nc3occn23)n1)c1ccc(Cl)cc1
inactive: NCI-H23 lung 94.6% | NCI-H226 lung 108% | NCI-H322M lung 103% | HOP-62 NSCLC 114% | NCI-H460 lung 92.5% | HOP-92 NSCLC 96.6% | NCI-H522 lung 87.6% | A549/ATCC NSCLC 90.5% | 786-0 renal 102% | COLO 205 colon 27.7%

O=S(=O)(NCCCNc1nccc(-c2c(-c3cccc(F)c3)nc3sccn23)n1)c1cccc(F)c1
inactive: NCI-H23 lung 38.8% | NCI-H226 lung 23.2% | NCI-H322M lung 79.9% | HOP-62 NSCLC 61.3% | NCI-H460 lung 58.3% | HOP-92 NSCLC 74.8% | NCI-H522 lung 21.9% | A549/ATCC NSCLC 49.3% | 786-0 renal 66.3% | COLO 205 colon 23.4%

CCOc1cccc(-c2nc(N)nc(Nc3ccccc3SSc3ccccc3Nc3nc(N)nc(-c4cccc(OCC)c4)n3)n2)c1
active: HOP-62 NSCLC -0.309% | A549/ATCC NSCLC -10.8%
inactive: NCI-H23 lung 43.8% | NCI-H226 lung 68% | NCI-H322M lung 85.1% | NCI-H460 lung 35.6% | HOP-92 NSCLC 97.2% | NCI-H522 lung 90.8% | 786-0 renal 84.9% | COLO 205 colon 109%

O=c1ccc(-c2nc(N3CCOCC3)c3ccccc3n2)c[nH]1
inactive: NCI-H23 lung 93.9% | NCI-H226 lung 91.7% | NCI-H322M lung 92.3% | HOP-62 NSCLC 99.6% | NCI-H460 lung 103% | HOP-92 NSCLC 103% | NCI-H522 lung 98.9% | A549/ATCC NSCLC 97% | 786-0 renal 97.1% | COLO 205 colon 106%

COC1=CC(=O)c2ccccc2C1=O
inactive: NCI-H23 lung 48.9% | NCI-H226 lung 104% | NCI-H322M lung 94.9% | HOP-62 NSCLC 44.9% | NCI-H460 lung 106% | HOP-92 NSCLC 127% | NCI-H522 lung 77.8% | A549/ATCC NSCLC 97.4% | 786-0 renal 105% | COLO 205 colon 117%

COc1cc(NC(=O)CSc2nc3ccc(C)cc3c(=O)n2Cc2ccccc2)cc(OC)c1OC
active: HOP-92 NSCLC 0.585%
inactive: NCI-H23 lung 74.2% | NCI-H226 lung 24.7% | NCI-H322M lung 63.4% | HOP-62 NSCLC 45.5% | NCI-H460 lung 57.3% | NCI-H522 lung 31.9% | A549/ATCC NSCLC 66.6% | 786-0 renal 43.3% | COLO 205 colon 88.6%
